# Measurements as given in the supplement of paper PMC13392028.
# System: PvIESI-1 RRM domain (Plasmodium vivax PVP01_0939900 aa 896-1203, GST fusion)
# Experiment: RBNS R-value (6-mer enrichment in protein-bound RNA vs input library) (ratio); higher = stronger binding preference; the methods of the paper give 50 / 100 / 500 nM protein instead
# How it was run: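 GST-tagged RNA-recognition-motif regions of IESI-1 orthologues from three Plasmodium species were expressed in E. coli and purified. Protein was incubated at room temperature with a random 40-mer in vitro transcribed RNA library, captured on glutathione magnetic agarose beads and washed three times. Bound RNA and the input library were reverse transcribed and sequenced on a MiSeq. R-value is each 6-mer's enrichment in bound RNA over input, from the Burge lab pipeline, one replicate.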
Sequence,RBNS R-value (protein concentration: 250 nM),RBNS R-value (protein concentration: 500 nM),RBNS R-value (protein concentration: 1000 nM)
UCUGAU,2.94,3.21,3.02
UGAUGU,4.24,4.51,4.13
GAUGAC,2.47,2.67,2.51
UGAUUU,4.88,5,4.69
GCCCGA,1.45,1.67,1.67
CCCGAG,1.41,1.72,1.72
GAUGGG,2.02,2.1,2.01
CAUGAU,3.57,3.87,3.8
UGAUAG,3,3.35,3.29
UGUGAU,2.53,2.8,2.72
UGAUGG,3.91,4.11,3.78
GAUGAU,3.86,4.13,3.88
CUGAUA,2.42,2.81,2.81
AAUGAU,3.66,3.89,3.94
GUGAUA,2.04,2.34,2.47
GUGAUU,2.96,3.22,3.1
UUGAUU,4.5,4.73,4.43
GAUGAA,2.73,2.89,2.83
UGAUAA,2.82,3.29,3.43
GUUGAU,2.7,2.98,2.73
GCGAUG,1.97,2.19,2.01
CUGAUG,4.09,4.34,4.04
